# Results published in the supplement of paper PMC12494721.
# Structures can show the parent of a compound that is named as a salt.
# Tested on: Ruminococcus gnavus DSM 108212
# Assay: fold change of 2-Phenylethylamine concentration vs plate DMSO controls (fold change (ratio)); higher = more amine produced, active = hit call of the paper (significant change in both replicates, either direction)
# Conditions: incubation time: 27 h, anaerobic, 37 °C;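 for the amine columns active = adjusted P below 0.05 in both replicates with a change the same way and a mean fold change under 0.8 or over 1.25; inactive = the rest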
# Procedure, shortened: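 Amines were quantified by LC–triple-quadrupole MS in dynamic MRM mode against external calibration curves, with drift correction within each batch. The samples were whole anaerobic mGAM cultures of four gut bacterial strains, grown for 27 h at 37 °C in 80 µL wells and extracted with cold acetonitrile/methanol with 0.1% formic acid, then centrifuged. Values are reported as fold change over DMSO controls on the same plate. The mean of 2 biological replicates is given.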
row,SMILES,fold change of 2-Phenylethylamine concentration
1,CC(=O)CC(c1ccc([N+](=O)[O-])cc1)c1c(O)c2ccccc2oc1=O (stereo not drawn) [Acenocoumarol] (20 µM),1.02 (inactive)
2,CCOC1O[C@H]([C@@H](COCc2ccccc2)OCc2ccccc2)[C@H](OCc2ccccc2)[C@H]1O (stereo partly drawn) [Tribenoside] (20 µM),0.961 (inactive)
3,COc1ccc(C[C@@H]2c3cc(OC)c(OC)cc3CC[N@+]2(C)CCC(=O)OCCCCCOC(=O)CC[N@@+]2(C)CCc3cc(OC)c(OC)cc3[C@H]2Cc2ccc(OC)c(OC)c2)cc1OC [Cisatracurium besylate] (20 µM),1.01 (inactive)
4,O=C1CN2Cc3c(ccc(Cl)c3Cl)N=C2N1 [Anagrelide] (20 µM),0.962 (inactive)
5,Cc1c(C)c2c(c(C)c1O)CCC(C)(C(=O)O)O2 (stereo not drawn) [Trolox] (20 µM),1.03 (inactive)
6,COc1cc(C(=O)NCc2ccc(OCCN(C)C)cc2)cc(OC)c1OC [Trimethobenzamide hydrochloride] (20 µM),1.05 (inactive)
7,CC=CC(=O)N(CC)c1ccccc1C [Crotamiton] (20 µM),1.12 (inactive)
8,CCOC(=O)C1=C(C)NC(C)=C(C(=O)OCC)C1c1ccccc1/C=C/C(=O)OC(C)(C)C [Lacidipine] (20 µM),0.955 (inactive)
9,CCOC(=O)CC(=O)N1CCSC1COc1ccccc1OC (stereo not drawn) [Moguisteine] (20 µM),0.994 (inactive)
10,CC(=O)OCC(=O)NCCCOc1cccc(CN2CCCCC2)c1 [Roxatidine acetate hydrochloride] (20 µM),0.905 (inactive)
11,Clc1ccc(C(Cn2ccnc2)OCc2csc3c(Cl)cccc23)c(Cl)c1 (stereo not drawn) [Sertaconazole nitrate] (20 µM),0.591 (inactive)
12,CC[N+](C)(CC)CCOC(=O)C1c2ccccc2Oc2ccccc21 [Methantheline bromide] (20 µM),1.05 (inactive)
13,CN1[C@@H]2CC[C@H]1C[C@@H](OC(c1ccccc1)c1ccccc1)C2 [Benztropine mesylate] (20 µM),1 (inactive)
14,Nc1c(Br)cc(Br)cc1CN[C@H]1CC[C@H](O)CC1 [Ambroxol hydrochloride] (20 µM),0.985 (inactive)
15,COCCCC/C(=N\OCCN)c1ccc(C(F)(F)F)cc1 [Fluvoxamine maleate] (20 µM),1.02 (inactive)
16,Clc1ccc(COC(Cn2ccnc2)c2ccc(Cl)cc2Cl)c(Cl)c1 (stereo not drawn) [Miconazole] (20 µM),0.277 (active)
17,CCCCCCCCCCCCCCCC[N+](C)(C)CCN(Cc1ccc(OC)cc1)c1ncccn1 [Thonzonium bromide] (20 µM),0.782 (inactive)
18,CCCN(CCC)C(=O)C(CCC(=O)O)NC(=O)c1ccccc1 (stereo not drawn) [Proglumide] (20 µM),1.11 (inactive)
19,CN(C)CCC(c1ccc(Br)cc1)c1ccccn1 (stereo not drawn) [Brompheniramine maleate] (20 µM),1.14 (inactive)
20,c1coc(CNc2ncnc3[nH]cnc23)c1 [Kinetin] (20 µM),1.04 (inactive)
21,C#C[C@]1(O)CC[C@H]2[C@@H]3CCC4=CC(=O)CC[C@@H]4[C@H]3CC[C@@]21C [Norethindrone] (20 µM),1.04 (inactive)
22,Oc1ncnc2[nH]ncc12 [Allopurinol] (20 µM),1.02 (inactive)
23,COc1ccc(CN(CCN(C)C)c2ccccn2)cc1 [Pyrilamine maleate] (20 µM),0.963 (inactive)
24,CC(C)(C#N)c1cc(Cn2cncn2)cc(C(C)(C)C#N)c1 [Anastrozole] (20 µM),1.1 (inactive)
25,COC1=CC(=O)C[C@@H](C)[C@]12Oc1c(Cl)c(OC)cc(OC)c1C2=O [Griseofulvin] (20 µM),0.98 (inactive)
26,CC(C)(C)NCC(O)COc1cccc2c1CC(O)C(O)C2 (stereo not drawn) [Nadolol] (20 µM),0.971 (inactive)
27,CC1=C(CC(=O)O)c2cc(F)ccc2/C1=C\c1ccc([S+](C)[O-])cc1 (stereo not drawn) [Sulindac] (20 µM),1 (inactive)
28,O=C1NCN(c2ccccc2)C12CCN(CCCC(c1ccc(F)cc1)c1ccc(F)cc1)CC2 [Fluspirilene] (20 µM),0.884 (inactive)
